# Assay results reported in the supplement of paper PMC7261846.
# Where a name gives a salt, the structure may show the parent alone. ± gives the uncertainty stated by the source.
# System: Candida albicans SNY425 biofilm
# Test: biofilm OD600 with compound plus antifungal (OD600 (absorbance)); higher = more biofilm remaining
# Settings: assay detail: disruption of 24-h mature biofilm (compound + antifungal for a second 24 h)
row,Compound,biofilm OD600
1,O=C(NCCCCN1CCOCC1)c1cc2ccccc2o1 + CC[C@H](C)C[C@H](C)CCCCCCCCC(=O)N[C@H]1C[C@@H](O)[C@@H](NCCN)NC(=O)[C@@H]2[C@@H](O)CCN2C(=O)[C@H]([C@H](O)CCN)NC(=O)[C@H]([C@H](O)[C@@H](O)c2ccc(O)cc2)NC(=O)[C@@H]2C[C@@H](O)CN2C(=O)[C@H]([C@@H](C)O)NC1=O [caspofungin] (first compound 12.5 µM),0.251 ± 0.014
2,O=C1Nc2ccc([N+](=O)[O-])cc2C1=O [5-Nitroisatin] + C[C@@H]1[C@H](O)[C@@H](C)/C=C/C=C/C=C/C=C/C=C/C=C/C=C/[C@H](O[C@@H]2O[C@H](C)[C@@H](O)[C@H](N)[C@@H]2O)C[C@@H]2O[C@](O)(C[C@@H](O)C[C@@H](O)[C@H](O)CC[C@@H](O)C[C@@H](O)CC(=O)O[C@H]1C)C[C@H](O)[C@H]2C(=O)O [amphotericin B] (first compound 12.5 µM),0.256 ± 0.005
3,CC(C)(C)NC(=O)[C@@H]1C[C@@H]2CCCC[C@@H]2CN1C[C@@H](O)[C@H](Cc1ccccc1)NC(=O)[C@H](CC(N)=O)NC(=O)c1ccc2ccccc2n1 [saquinavir] + C[C@@H]1[C@H](O)[C@@H](C)/C=C/C=C/C=C/C=C/C=C/C=C/C=C/[C@H](O[C@@H]2O[C@H](C)[C@@H](O)[C@H](N)[C@@H]2O)C[C@@H]2O[C@](O)(C[C@@H](O)C[C@@H](O)[C@H](O)CC[C@@H](O)C[C@@H](O)CC(=O)O[C@H]1C)C[C@H](O)[C@H]2C(=O)O [amphotericin B] (first compound 12.5 µM),0.243 ± 0.0076
4,CC(C)CN(C[C@@H](O)[C@H](Cc1ccccc1)NC(=O)O[C@H]1CCOC1)S(=O)(=O)c1ccc(N)cc1 [amprenavir] + C[C@@H]1[C@H](O)[C@@H](C)/C=C/C=C/C=C/C=C/C=C/C=C/C=C/[C@H](O[C@@H]2O[C@H](C)[C@@H](O)[C@H](N)[C@@H]2O)C[C@@H]2O[C@](O)(C[C@@H](O)C[C@@H](O)[C@H](O)CC[C@@H](O)C[C@@H](O)CC(=O)O[C@H]1C)C[C@H](O)[C@H]2C(=O)O [amphotericin B] (first compound 12.5 µM),0.283 ± 0.009
5,CC(C)C[C@H](NP(=O)(O)O[C@@H]1O[C@@H](C)[C@H](O)[C@@H](O)[C@H]1O)C(=O)N[C@@H](Cc1c[nH]c2ccccc12)C(=O)O [Phosphoramidon] + CC[C@H](C)C[C@H](C)CCCCCCCCC(=O)N[C@H]1C[C@@H](O)[C@@H](NCCN)NC(=O)[C@@H]2[C@@H](O)CCN2C(=O)[C@H]([C@H](O)CCN)NC(=O)[C@H]([C@H](O)[C@@H](O)c2ccc(O)cc2)NC(=O)[C@@H]2C[C@@H](O)CN2C(=O)[C@H]([C@@H](C)O)NC1=O [caspofungin] (first compound 12.5 µM),0.273 ± 0.012
6,CC(C)C[C@@H](C=O)NC(=O)[C@H](CC(C)C)NC(=O)[C@H](CC(C)C)NC(=O)OCc1ccccc1 + CC[C@H](C)C[C@H](C)CCCCCCCCC(=O)N[C@H]1C[C@@H](O)[C@@H](NCCN)NC(=O)[C@@H]2[C@@H](O)CCN2C(=O)[C@H]([C@H](O)CCN)NC(=O)[C@H]([C@H](O)[C@@H](O)c2ccc(O)cc2)NC(=O)[C@@H]2C[C@@H](O)CN2C(=O)[C@H]([C@@H](C)O)NC1=O [caspofungin] (first compound 12.5 µM),0.281 ± 0.0049
7,N=C(N)Nc1ccc(C(=O)Oc2ccc3cc(C(=N)N)ccc3c2)cc1 [Nafamostat mesylate] + OC(Cn1cncn1)(Cn1cncn1)c1ccc(F)cc1F [fluconazole] (first compound 12.5 µM),0.262 ± 0.011
8,CCC(C)[C@H](NS(=O)(=O)c1cccc2ccccc12)C(=O)N[C@H](C=O)Cc1c[nH]c2ccccc12 (some centres undefined) + CC[C@H](C)C[C@H](C)CCCCCCCCC(=O)N[C@H]1C[C@@H](O)[C@@H](NCCN)NC(=O)[C@@H]2[C@@H](O)CCN2C(=O)[C@H]([C@H](O)CCN)NC(=O)[C@H]([C@H](O)[C@@H](O)c2ccc(O)cc2)NC(=O)[C@@H]2C[C@@H](O)CN2C(=O)[C@H]([C@@H](C)O)NC1=O [caspofungin] (first compound 12.5 µM),0.253 ± 0.01
9,NC(N)=NCCC[C@H](NC(=O)[C@@H]1CCCN1C(=O)[C@H](N)Cc1ccccc1)C(=O)CCl + OC(Cn1cncn1)(Cn1cncn1)c1ccc(F)cc1F [fluconazole] (first compound 12.5 µM),0.269 ± 0.0072
